KDM4E inh: JMJD2E (human) inhibition. B2RXH2. JMJD2E catalytic domain, FDH-coupled NADH fluorescence (FDH is formaldehyde dehydrogenase). Potency, µM (doses to about 57.1 µM), for inactives: at the highest dose activity change, negative = inhibition, usual class: inhibitors. 230,000 compounds, 1.6% hits; active = well fitted inhibition curve with a large enough effect, not every such curve was filed as active; inconclusive = small, poorly fitted or top-dose-only effect, or another doubt; inactive = no such curve, though single readings can be large or run the other way;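 note: potency is the fitted concentration of half-maximal effect; 0% = wells with enzyme and -100% = buffer wells without enzyme; nearly all actives have a fitted effect of over 50% in size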
Tau ThT inhib: inhibitors of human tau fibril formation, thioflavin T binding; P10636; recombinant tau K18 P301L, heparin-induced fibrillization, ThT fluorescence; Potency, µM (series often up to 57.4 µM), for inactives: at the highest dose activity, negative = inhibition, hits mostly inhibitors; 270,000 compounds, 2.1% hits; AID 1460; note: potency is the fitted concentration of half-maximal effect; nearly all actives have a fitted effect of over 55% in size
Target sequence (P10636 561-689 P618L limits assumed): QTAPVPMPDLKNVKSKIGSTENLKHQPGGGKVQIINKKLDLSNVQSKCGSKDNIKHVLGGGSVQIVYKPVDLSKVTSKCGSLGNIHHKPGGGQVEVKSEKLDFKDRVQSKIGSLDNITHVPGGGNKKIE
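Heparin-induced fibrillization of the P301L-mutant K18 repeat-domain fragment of human tau was followed by ThT binding in quantitative high-throughput format.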
NPSR antagonist: antagonists of human neuropeptide S receptor cAMP signaling; Potency, µM (doses to about 38.3 µM), for the others: at the top dose activity change, negative = inhibition, actives largely listed as inhibitors; CHO-NPSR cells, cAMP TR-FRET, antagonist mode; Q6W5P4; 220,000 compounds, 1% hits; note: potency is the fitted concentration of half-maximal effect; nearly all actives have a fitted effect of over 50% in size
Target sequence (Q6W5P4 whole entry, looked up): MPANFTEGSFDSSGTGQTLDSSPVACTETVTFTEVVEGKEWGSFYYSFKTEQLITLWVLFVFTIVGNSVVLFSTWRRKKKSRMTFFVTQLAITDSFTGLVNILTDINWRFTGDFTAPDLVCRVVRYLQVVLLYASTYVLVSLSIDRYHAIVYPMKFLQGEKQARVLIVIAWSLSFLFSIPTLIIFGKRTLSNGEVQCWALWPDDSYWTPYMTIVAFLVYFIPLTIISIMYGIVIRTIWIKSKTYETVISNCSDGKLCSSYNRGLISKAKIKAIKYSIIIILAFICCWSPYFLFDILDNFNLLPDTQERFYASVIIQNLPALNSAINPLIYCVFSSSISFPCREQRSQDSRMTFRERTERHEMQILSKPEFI
Tau fluor counter: counter-screen for tau fibril formation inhibitors; AID 1463; tau K18 P301L Alexa594 fluorescence, heparin fibrillization; 280,000 compounds, 0.93% hits; Potency, µM (titrated, usually from 57.7 µM), for the others: at the top dose activity change, negative = decrease; note: potency is the fitted concentration of half-maximal effect; nearly all actives have a fitted effect of over 55% in size
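Human tau K18 P301L (15 uM unlabeled, 0.24 uM Alexa 594-labeled) in 100 mM sodium acetate pH 7 with 20 uM heparin, 6 hr at 37 C. ThT 30 uM added, 1 hr ambient; Alexa 594 FP and total fluorescence read at 555/632 nm.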
Tau FP inhib: blocks human tau fibril formation measured by polarization. P10636. K18 P301L tau heparin fibrillization, Alexa594 FP, 6 h. Potency, µM (top dose mostly 57.7 µM), inactives show at the top dose activity, negative = inhibition, hits mostly inhibitors. 280,000 compounds, 0.39% hits. AID 1468; note: potency is the fitted concentration of half-maximal effect; nearly all actives have a fitted effect of over 55% in size
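Steps: dispense K18 P301L tau (15 uM plus 0.24 uM Alexa 594 tracer, final) in pH 7 sodium acetate; add compound; add heparin (20 uM final); incubate 6 hr, 37 C; add ThT (30 uM final); after 1 hr ambient, read FP.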
PNC assembly inh: inhibitors of perinucleolar compartment assembly. PC3M PTB-GFP, PNC prevalence imaging, 16 h; active compounds read low. activity change (PNC), negative = inhibition, % at 10 µM. 140,000 compounds, 3.1% hits. AID 2417;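 active = readout at or below -70, meaning at least 70% loss of cells showing the perinucleolar compartment, a nuclear body marking cancer cells; inconclusive = readout between -30 and a set limit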;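 note: plate controls were DMSO wells for no effect and camptothecin positive control wells for full effect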
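Compounds are pinned in duplicate onto adhered PC3M cells stably expressing GFP-tagged PTB and incubated 16 h at 37 C. Cells are then fixed, nuclei stained with Hoechst, and PNC-positive cells counted.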
* hit, by the source's call; [ ] = another dose, or the depositor's remark. Only some compounds are listed: those with a hit (about 5.1% of all), similar ones and a draw of the others. Unless noted, calls come from the whole dose curve; as a rule, active = well fitted curve in the direction sought with a large enough effect; inconclusive = small, poorly fitted or top-dose-only effect, or another doubt; inactive = no such curve, though single readings can be large; an effect the other way counts as inactive or inconclusive. Unless noted, % is set by controls: 0 for no effect and ±100 for the full control effect.

Screening Nc1ccc2c(c1)Cc1cc([N+](=O)[O-])ccc1-2 returned KDM4E inh 6%, Tau ThT inhib 3.2µM*, NPSR antagonist 3%, Tau fluor counter inconclusive and Tau FP inhib 7%.
Cc1cccc(N2CCN(C(=O)c3ccc(CNc4c(N5CCC(C)CC5)c(=O)c4=O)cc3)CC2)c1C was read as KDM4E inh 2%, Tau ThT inhib -18%, NPSR antagonist inconclusive, Tau fluor counter -13% and Tau FP inhib 8%.
`Cc1ccc(N2C(=O)NC(=O)C3(Cc4ccccc4N4CCCC43)C2=O)cc1` (stereo unspecified) gave KDM4E inh inconclusive, Tau ThT inhib inconclusive, NPSR antagonist -3%[46.1 µM], Tau fluor counter -11%, Tau FP inhib -17% and PNC assembly inh -6.
For S=P(Nn1cnnc1)(c1ccccc1)c1ccccc1 the results were KDM4E inh 12%, Tau ThT inhib 3%, NPSR antagonist -3%, Tau fluor counter 1% and Tau FP inhib 3%.
For Cc1ccccc1-c1nc(CS(=O)CC(=O)N2CCN(c3cc(Cl)ccc3C)CC2)c(C)o1 (stereo unspecified) the results were Tau ThT inhib inconclusive, Tau fluor counter -19% and Tau FP inhib 9%.
Screening CN1C(=O)/C(=C/c2cccn2-c2ccc3ccccc3c2)C(=O)NC1=S returned KDM4E inh -2%, Tau ThT inhib 16µM*, NPSR antagonist inconclusive, Tau fluor counter 18µM*[quencher], Tau FP inhib 32µM* and PNC assembly inh 5.
`COc1cc(NC(=O)c2cc3cc4ccc(C)cc4nc3o2)cc(OC)c1OC` gave Tau ThT inhib inconclusive, Tau fluor counter -16% and Tau FP inhib -10%.
For CCOC(=O)c1ncc2[nH]c3ccc(OCc4ccccc4)cc3c2c1COC the results were Tau ThT inhib inconclusive, Tau fluor counter 4µM*[quencher] and Tau FP inhib -16%.
For C=C(C)[C@]12C[C@@H](C)[C@@]34O[C@](Cc5ccccc5)(O[C@@H]1[C@@H]3C=C(COC(=O)Cc1ccc(O)c(OC)c1)C[C@]1(O)C(=O)C(C)=C[C@@H]41)O2 the results were Tau ThT inhib inconclusive, Tau fluor counter inconclusive and Tau FP inhib 12%.
COC1=C[C@H]2[C@H]3Cc4ccc(OC)c(O)c4[C@@]2(CCN3C)CC1=O was read as KDM4E inh inconclusive, Tau ThT inhib -15%, Tau fluor counter -11% and Tau FP inhib inconclusive.
`Cc1ccc2cc3c(ccc4ccccc43)c3c2c1CC3` gave Tau ThT inhib 16µM*, Tau fluor counter -25% and Tau FP inhib inconclusive.
`Cc1cc(NS(=O)(=O)c2ccc(N)cc2)no1` gave KDM4E inh -12%, Tau ThT inhib -3%, NPSR antagonist -9%, Tau fluor counter 1%, Tau FP inhib inconclusive and PNC assembly inh -16.
COc1ccc(OCC(=O)N2CCN(C(C)C)CC2)cc1 was read as KDM4E inh inconclusive, Tau ThT inhib 0%, NPSR antagonist 1%[46.1 µM], Tau fluor counter 3%, Tau FP inhib 3% and PNC assembly inh -100*.
Screening Oc1c(Br)cc(Br)cc1Oc1ccc(Br)cc1Br returned KDM4E inh 11%, Tau ThT inhib 32µM*, NPSR antagonist -37%, Tau fluor counter inconclusive, Tau FP inhib inconclusive and PNC assembly inh -2.
O=C1NC(=O)N(CCc2ccc(F)cc2)C(=O)/C1=C/c1ccco1 was read as KDM4E inh -15%, Tau ThT inhib 10µM*, NPSR antagonist -20%, Tau fluor counter inconclusive and Tau FP inhib inconclusive.
Screening COc1cccc(N2C(=O)NC(=O)/C(=C/c3ccc([N+](=O)[O-])s3)C2=O)c1 returned KDM4E inh 25µM*, NPSR antagonist -16%, Tau fluor counter -51% and Tau FP inhib -95%.
Screening CCOc1ccc2nc(N=Nc3c(O)[nH]c(=S)[nH]c3=O)sc2c1 returned KDM4E inh -6%, Tau ThT inhib 2.2µM*, NPSR antagonist -54%, Tau fluor counter inconclusive and Tau FP inhib -1%.
CCOc1ccc2nc(NC(=O)c3cccn(Cc4ccccc4C)c3=O)sc2c1 was read as Tau ThT inhib -1%, Tau fluor counter -17% and Tau FP inhib -8%.
For COc1ccc(N2C(=O)NC(=O)/C(=C/c3ccc(N4CCOCC4)cc3)C2=O)cc1 the results were KDM4E inh inconclusive, Tau ThT inhib inconclusive, NPSR antagonist -14%, Tau fluor counter -12% and Tau FP inhib -6%.
COc1ccccc1N1C(=O)NC(=O)/C(=C\c2cnn(-c3ccccc3)c2)C1=O was read as KDM4E inh -17%, Tau ThT inhib inconclusive, NPSR antagonist -44%, Tau fluor counter -4% and Tau FP inhib -6%.
For CCn1c(O)c(N=Nc2cccc(S(=O)(=O)N3CCOCC3)c2)c(=O)n(CC)c1=S the results were KDM4E inh 4%, Tau ThT inhib inconclusive, NPSR antagonist -1%, Tau fluor counter -21% and Tau FP inhib 3%.
`COc1ccc(/C=C2/C(=O)N(Cc3ccco3)C(=O)N(C(C)C)C2=O)cc1` gave KDM4E inh inconclusive, Tau ThT inhib 18µM*, NPSR antagonist 3%, Tau fluor counter -12%, Tau FP inhib inconclusive and PNC assembly inh 4.
COc1ccc(Cn2c(O)c(/C=N/NC(=O)c3ccncc3)c(=O)[nH]c2=O)cc1 was read as KDM4E inh 7.9µM*, Tau ThT inhib inconclusive, NPSR antagonist 13%[7.67 µM], Tau fluor counter -13% and Tau FP inhib -8%.
`Cc1ccccc1-c1cncnc1NCCc1cnc[nH]1` gave KDM4E inh -4%, Tau ThT inhib -4%, Tau fluor counter -7% and Tau FP inhib -10%.
